In paper PMC7862700, “An all-to-all approach to the identification of sequence-specific readers for epigenetic DNA modifications on cytosine”:

How the values were obtained:
Assay in all cases: DAPPL (digital affinity profiling via proximity ligation, sequencing); 10 mM Tris-HCl pH 7.5, 50 mM NaCl, 1 mM DTT, 4% glycerol, room temperature, 30 min; GST-TFs on glutathione beads, 16-mer random dsDNA library, 0.1% formaldehyde crosslink after washing; high values mean tight binding
FEV = target: T1, FEV (Homo sapiens, UniProt Q99581 1-238); details: protein: recombinant; tags: N-terminal GST; dsDNA, one strand shown
T1 sequence: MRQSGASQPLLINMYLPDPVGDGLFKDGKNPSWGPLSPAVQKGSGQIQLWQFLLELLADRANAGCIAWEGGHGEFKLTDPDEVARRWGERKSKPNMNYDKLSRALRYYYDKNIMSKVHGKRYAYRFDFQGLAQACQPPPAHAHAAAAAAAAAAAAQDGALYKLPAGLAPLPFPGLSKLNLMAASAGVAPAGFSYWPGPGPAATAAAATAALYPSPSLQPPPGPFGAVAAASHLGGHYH
In short: (§1)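 Yeast served to express human transcription factors as GST fusions, which were then captured on glutathione beads and labelled with DNA barcodes. Pooled with a tag-only sample, they were incubated with 200 nmole of a 16-mer random double-stranded DNA library for 30 min at room temperature in Tris/NaCl/DTT/glycerol buffer, washed, crosslinked with 0.1% formaldehyde, ligated by proximity, amplified by PCR and sequenced. Dividing each hexamer's read frequency for a factor by its frequency for the tag-only sample gives the binding signal.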

ETV5 = ETV5 (Homo sapiens, UniProt P41161 1-510); details: protein: recombinant; tags: N-terminal GST; dsDNA, one strand shown
Sequence of ETV5 (P41161 whole entry): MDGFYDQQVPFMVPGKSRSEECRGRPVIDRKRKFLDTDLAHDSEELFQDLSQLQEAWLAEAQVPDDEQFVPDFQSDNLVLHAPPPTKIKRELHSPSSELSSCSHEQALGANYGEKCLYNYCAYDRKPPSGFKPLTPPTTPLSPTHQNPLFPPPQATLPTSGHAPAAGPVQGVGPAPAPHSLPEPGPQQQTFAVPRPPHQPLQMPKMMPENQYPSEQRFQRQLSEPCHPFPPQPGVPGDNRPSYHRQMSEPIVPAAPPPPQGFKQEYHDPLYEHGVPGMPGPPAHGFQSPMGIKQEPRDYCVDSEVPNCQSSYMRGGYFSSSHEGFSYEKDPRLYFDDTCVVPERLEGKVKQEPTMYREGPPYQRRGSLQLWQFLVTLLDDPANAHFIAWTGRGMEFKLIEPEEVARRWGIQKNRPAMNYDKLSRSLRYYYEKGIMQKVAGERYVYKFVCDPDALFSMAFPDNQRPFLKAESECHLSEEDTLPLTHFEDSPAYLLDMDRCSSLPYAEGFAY
In short: as §1

HSF1 = HSF1 (Homo sapiens, UniProt Q00613 1-529); details: protein: recombinant; tags: N-terminal GST; chain copies: 3; dsDNA, one strand shown
Sequence of HSF1 (Q00613 whole entry): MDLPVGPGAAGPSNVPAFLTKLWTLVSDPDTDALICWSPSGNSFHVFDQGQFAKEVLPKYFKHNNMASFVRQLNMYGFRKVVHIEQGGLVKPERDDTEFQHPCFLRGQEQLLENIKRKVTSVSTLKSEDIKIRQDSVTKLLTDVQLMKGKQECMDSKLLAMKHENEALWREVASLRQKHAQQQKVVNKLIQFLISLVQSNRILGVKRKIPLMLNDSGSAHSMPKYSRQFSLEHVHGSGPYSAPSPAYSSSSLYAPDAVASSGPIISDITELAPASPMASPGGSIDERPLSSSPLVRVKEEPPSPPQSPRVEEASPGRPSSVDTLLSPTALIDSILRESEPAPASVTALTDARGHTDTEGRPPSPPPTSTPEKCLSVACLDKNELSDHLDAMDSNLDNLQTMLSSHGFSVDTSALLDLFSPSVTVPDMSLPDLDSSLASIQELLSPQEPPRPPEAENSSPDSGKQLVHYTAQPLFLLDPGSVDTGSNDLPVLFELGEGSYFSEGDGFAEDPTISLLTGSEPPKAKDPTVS
In short: as §1

SPIC = target: T2, SPIC (Homo sapiens, UniProt Q8N5J4 1-248); details: protein: recombinant; tags: N-terminal GST; dsDNA, one strand shown
T2 sequence: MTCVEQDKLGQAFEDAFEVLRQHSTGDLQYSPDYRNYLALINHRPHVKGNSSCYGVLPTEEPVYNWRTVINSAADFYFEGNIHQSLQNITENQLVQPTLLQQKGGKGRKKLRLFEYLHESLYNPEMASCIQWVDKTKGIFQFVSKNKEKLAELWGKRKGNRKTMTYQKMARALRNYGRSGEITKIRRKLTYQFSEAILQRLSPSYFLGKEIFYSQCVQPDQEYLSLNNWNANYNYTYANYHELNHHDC
In short: as §1

ELF4 = ELF4 (Homo sapiens, UniProt Q99607 1-663); details: protein: recombinant; tags: N-terminal GST; dsDNA, one strand shown
Sequence of ELF4 (Q99607 whole entry): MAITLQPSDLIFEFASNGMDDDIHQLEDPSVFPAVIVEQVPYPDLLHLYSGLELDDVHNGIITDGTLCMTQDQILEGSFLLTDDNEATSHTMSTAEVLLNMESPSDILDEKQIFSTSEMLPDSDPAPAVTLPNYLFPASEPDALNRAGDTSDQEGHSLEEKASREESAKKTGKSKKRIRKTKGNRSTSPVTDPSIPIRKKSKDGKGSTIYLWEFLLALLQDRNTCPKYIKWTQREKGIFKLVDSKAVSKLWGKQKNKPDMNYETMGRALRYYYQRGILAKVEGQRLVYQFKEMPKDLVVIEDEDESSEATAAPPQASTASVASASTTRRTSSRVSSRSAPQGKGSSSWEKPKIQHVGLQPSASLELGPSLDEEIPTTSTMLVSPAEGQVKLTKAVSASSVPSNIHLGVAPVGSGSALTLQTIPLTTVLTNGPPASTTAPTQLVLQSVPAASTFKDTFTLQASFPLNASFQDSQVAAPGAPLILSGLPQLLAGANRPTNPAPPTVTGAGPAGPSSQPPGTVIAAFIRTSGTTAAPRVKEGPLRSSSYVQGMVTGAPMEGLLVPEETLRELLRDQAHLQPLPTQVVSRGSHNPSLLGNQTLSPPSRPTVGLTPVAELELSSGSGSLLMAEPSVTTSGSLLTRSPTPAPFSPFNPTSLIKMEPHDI
In short: as §1

ELK4 = target: T3, ELK4 (Homo sapiens, UniProt P28324-2 1-405); details: protein: recombinant; tags: N-terminal GST; dsDNA, one strand shown
T3 sequence: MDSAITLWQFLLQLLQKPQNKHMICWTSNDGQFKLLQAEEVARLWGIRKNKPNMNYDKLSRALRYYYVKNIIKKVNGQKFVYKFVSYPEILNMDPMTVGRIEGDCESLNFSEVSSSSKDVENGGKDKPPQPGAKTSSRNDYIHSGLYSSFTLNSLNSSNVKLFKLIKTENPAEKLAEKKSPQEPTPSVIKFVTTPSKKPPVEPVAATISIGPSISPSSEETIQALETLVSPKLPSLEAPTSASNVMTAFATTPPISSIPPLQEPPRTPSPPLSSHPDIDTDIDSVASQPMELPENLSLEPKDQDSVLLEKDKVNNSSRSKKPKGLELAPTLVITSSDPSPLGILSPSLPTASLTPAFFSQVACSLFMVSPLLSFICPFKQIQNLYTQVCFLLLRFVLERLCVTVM
In short: as §1

ETV2 = target: T4, ETV2 (Homo sapiens, UniProt O00321 1-342); details: protein: recombinant; tags: N-terminal GST; dsDNA, one strand shown
T4 sequence: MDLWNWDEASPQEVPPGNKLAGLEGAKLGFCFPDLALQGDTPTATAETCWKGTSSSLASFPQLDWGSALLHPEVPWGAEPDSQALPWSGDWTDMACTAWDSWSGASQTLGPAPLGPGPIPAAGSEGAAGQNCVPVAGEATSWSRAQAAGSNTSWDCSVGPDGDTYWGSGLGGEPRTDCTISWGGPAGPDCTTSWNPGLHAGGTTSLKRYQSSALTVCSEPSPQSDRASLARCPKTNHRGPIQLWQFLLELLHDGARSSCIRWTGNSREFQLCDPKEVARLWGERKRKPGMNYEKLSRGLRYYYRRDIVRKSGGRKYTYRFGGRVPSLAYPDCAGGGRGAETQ
In short: as §1

ELF3 = target: T5, ELF3 (Homo sapiens, UniProt P78545 1-371); details: protein: recombinant; tags: N-terminal GST; dsDNA, one strand shown
T5 sequence: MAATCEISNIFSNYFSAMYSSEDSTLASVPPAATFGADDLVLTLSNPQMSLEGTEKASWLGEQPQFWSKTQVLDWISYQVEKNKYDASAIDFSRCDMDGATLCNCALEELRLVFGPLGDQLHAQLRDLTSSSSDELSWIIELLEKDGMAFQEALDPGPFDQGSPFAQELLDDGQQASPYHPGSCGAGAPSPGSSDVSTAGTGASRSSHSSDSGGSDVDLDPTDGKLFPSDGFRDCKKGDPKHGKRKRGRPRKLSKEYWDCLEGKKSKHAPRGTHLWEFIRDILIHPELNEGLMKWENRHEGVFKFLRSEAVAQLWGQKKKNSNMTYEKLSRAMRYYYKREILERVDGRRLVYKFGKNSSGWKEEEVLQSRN
In short: as §1

CRX = CRX (Homo sapiens, UniProt O43186 1-299); details: protein: recombinant; tags: N-terminal GST; dsDNA, one strand shown
Sequence of CRX (O43186 whole entry): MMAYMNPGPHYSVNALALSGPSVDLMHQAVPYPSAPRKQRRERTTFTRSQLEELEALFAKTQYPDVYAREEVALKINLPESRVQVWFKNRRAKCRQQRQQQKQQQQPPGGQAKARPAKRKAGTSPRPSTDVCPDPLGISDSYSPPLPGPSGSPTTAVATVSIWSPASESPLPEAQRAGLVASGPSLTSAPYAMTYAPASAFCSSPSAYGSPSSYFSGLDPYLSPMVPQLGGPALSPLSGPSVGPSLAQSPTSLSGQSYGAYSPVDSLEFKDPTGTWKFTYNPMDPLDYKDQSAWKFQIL
In short: as §1

ETV1 = ETV1 (Homo sapiens, UniProt P50549 1-477); details: protein: recombinant; tags: N-terminal GST; dsDNA, one strand shown
Sequence of ETV1 (P50549 whole entry): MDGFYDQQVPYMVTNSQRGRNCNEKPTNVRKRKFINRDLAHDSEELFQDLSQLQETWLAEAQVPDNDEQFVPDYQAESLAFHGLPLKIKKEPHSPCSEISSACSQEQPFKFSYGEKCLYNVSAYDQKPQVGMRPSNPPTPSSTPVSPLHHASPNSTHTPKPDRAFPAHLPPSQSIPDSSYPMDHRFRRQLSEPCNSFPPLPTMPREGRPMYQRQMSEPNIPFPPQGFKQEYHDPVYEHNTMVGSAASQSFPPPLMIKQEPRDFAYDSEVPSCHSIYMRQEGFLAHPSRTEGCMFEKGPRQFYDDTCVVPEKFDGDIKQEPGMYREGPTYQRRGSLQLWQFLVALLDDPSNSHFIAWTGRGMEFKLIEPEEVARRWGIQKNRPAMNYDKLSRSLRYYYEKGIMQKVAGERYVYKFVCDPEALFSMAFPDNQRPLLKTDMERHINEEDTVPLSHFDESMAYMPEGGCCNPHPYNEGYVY
In short: as §1

ERF = target: T6, ERF (Homo sapiens, UniProt P50548 1-548); details: protein: recombinant; tags: N-terminal GST; dsDNA, one strand shown
T6 sequence: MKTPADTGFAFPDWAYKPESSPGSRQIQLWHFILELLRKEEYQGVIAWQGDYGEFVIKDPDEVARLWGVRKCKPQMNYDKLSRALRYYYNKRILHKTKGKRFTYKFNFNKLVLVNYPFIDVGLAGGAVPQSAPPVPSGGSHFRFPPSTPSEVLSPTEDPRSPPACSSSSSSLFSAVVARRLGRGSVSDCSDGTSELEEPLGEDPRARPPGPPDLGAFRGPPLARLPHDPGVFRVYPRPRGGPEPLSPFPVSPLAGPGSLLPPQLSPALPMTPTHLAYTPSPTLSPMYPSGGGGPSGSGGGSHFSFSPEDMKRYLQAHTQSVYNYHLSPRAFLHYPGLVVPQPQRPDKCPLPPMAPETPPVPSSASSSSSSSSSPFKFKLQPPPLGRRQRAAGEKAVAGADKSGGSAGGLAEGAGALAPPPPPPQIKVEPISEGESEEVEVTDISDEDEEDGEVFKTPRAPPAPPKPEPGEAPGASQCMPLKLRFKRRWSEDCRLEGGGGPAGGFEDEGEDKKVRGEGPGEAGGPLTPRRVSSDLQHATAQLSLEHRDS
In short: as §1

ETV3L = target: T7, ETV3L (Homo sapiens, UniProt Q6ZN32 1-361); details: protein: recombinant; tags: N-terminal GST; dsDNA, one strand shown
T7 sequence: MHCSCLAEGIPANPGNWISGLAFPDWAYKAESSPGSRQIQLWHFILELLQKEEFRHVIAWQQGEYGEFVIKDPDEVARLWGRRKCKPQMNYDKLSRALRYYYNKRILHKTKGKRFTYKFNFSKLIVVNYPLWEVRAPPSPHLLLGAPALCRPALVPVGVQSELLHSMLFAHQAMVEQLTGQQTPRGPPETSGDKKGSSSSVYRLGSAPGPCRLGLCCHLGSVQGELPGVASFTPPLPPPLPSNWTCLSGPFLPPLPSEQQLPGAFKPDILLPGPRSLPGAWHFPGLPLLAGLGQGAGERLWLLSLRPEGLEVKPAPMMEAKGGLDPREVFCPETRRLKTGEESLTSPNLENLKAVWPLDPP
In short: as §1

ETS2 = target: T8, ETS2 (Homo sapiens, UniProt P15036 1-469); details: protein: recombinant; tags: N-terminal GST; dsDNA, one strand shown
T8 sequence: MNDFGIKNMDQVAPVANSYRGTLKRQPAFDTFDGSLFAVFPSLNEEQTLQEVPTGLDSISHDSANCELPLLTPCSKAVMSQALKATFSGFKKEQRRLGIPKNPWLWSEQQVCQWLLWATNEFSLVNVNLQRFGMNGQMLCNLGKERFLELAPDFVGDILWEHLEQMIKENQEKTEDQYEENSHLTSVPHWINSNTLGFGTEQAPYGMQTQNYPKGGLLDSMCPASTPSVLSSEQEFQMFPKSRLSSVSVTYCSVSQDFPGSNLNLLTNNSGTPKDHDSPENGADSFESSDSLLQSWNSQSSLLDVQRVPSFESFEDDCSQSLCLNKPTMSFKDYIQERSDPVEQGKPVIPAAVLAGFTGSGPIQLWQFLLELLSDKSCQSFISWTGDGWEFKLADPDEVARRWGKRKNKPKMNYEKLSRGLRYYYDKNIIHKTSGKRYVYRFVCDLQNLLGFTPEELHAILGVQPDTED
In short: as §1

SPDEF = target: T9, SPDEF (Homo sapiens, UniProt O95238 1-335); details: protein: recombinant; tags: N-terminal GST; dsDNA, one strand shown
T9 sequence: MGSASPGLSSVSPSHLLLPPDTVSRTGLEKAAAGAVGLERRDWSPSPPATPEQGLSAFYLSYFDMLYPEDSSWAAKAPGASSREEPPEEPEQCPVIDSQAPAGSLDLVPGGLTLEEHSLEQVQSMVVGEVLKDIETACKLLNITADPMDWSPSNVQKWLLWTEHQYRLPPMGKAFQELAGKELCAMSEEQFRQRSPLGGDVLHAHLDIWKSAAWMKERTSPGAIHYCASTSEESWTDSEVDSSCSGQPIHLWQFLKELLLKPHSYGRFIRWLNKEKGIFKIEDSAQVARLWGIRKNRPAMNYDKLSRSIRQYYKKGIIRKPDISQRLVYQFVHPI
In short: as §1

ETV7 = target: T10, ETV7 (Homo sapiens, UniProt Q9Y603 1-341); details: protein: recombinant; tags: N-terminal GST; dsDNA, one strand shown
T10 sequence: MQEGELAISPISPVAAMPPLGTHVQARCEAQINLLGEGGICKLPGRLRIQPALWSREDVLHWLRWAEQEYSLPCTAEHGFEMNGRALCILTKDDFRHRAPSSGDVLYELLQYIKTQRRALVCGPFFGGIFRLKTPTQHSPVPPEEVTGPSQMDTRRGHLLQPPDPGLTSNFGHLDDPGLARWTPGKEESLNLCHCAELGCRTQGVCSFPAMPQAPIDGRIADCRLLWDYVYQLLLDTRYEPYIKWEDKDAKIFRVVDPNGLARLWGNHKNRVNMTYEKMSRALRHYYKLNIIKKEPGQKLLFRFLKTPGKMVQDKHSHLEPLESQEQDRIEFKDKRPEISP
In short: as §1

ELF5 = target: T11, ELF5 (Homo sapiens, UniProt Q9UKW6-2 1-255); details: protein: recombinant; tags: N-terminal GST; dsDNA, one strand shown
T11 sequence: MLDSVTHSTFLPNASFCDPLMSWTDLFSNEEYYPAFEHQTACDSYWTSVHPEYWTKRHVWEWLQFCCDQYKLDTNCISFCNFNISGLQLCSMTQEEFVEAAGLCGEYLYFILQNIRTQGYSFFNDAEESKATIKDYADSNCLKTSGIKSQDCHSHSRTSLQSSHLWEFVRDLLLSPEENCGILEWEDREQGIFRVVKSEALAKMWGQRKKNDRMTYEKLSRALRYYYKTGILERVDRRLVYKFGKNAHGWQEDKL
In short: as §1

ETV3 = target: T12, ETV3 (Homo sapiens, UniProt P41162-2 1-143); details: protein: recombinant; tags: N-terminal GST; dsDNA, one strand shown
T12 sequence: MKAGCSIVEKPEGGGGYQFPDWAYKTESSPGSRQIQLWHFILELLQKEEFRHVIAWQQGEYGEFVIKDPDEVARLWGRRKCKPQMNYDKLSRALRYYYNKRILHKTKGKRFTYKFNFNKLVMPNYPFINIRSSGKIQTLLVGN
In short: as §1

ETV6 = ETV6 (Homo sapiens, UniProt P41212 1-452); details: protein: recombinant; tags: N-terminal GST; dsDNA, one strand shown
Sequence of ETV6 (P41212 whole entry): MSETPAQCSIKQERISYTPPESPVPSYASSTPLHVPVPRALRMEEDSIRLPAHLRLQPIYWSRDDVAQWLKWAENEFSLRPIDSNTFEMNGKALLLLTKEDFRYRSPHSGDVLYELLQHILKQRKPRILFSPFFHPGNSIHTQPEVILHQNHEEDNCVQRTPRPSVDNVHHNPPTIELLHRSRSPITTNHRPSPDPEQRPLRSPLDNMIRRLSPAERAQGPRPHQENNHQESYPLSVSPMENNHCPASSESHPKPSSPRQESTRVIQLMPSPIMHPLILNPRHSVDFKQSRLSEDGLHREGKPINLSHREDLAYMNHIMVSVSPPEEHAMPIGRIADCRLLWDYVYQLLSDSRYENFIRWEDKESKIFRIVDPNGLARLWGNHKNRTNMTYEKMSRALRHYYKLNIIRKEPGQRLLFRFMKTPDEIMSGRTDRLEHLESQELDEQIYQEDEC
In short: as §1

Sequence	binding signal (FEV)	binding signal (ETV5)	binding signal (HSF1)	binding signal (SPIC)	binding signal (ELF4)	binding signal (ELK4)	binding signal (ETV2)	binding signal (ELF3)	binding signal (CRX)	binding signal (ETV1)	binding signal (ERF)	binding signal (ETV3L)	binding signal (ETS2)	binding signal (SPDEF)	binding signal (ETV7)	binding signal (ELF5)	binding signal (ETV3)	binding signal (ETV6)
TTCCAG	1.05 fold enrichment (6-mer frequency, TF over GST control)	1.06 fold enrichment (6-mer frequency, TF over GST control)	3.69 fold enrichment (6-mer frequency, TF over GST control)	1.02 fold enrichment (6-mer frequency, TF over GST control)	1.17 fold enrichment (6-mer frequency, TF over GST control)	1.15 fold enrichment (6-mer frequency, TF over GST control)	1.12 fold enrichment (6-mer frequency, TF over GST control)	1.05 fold enrichment (6-mer frequency, TF over GST control)	1.68 fold enrichment (6-mer frequency, TF over GST control)	1.05 fold enrichment (6-mer frequency, TF over GST control)	1.09 fold enrichment (6-mer frequency, TF over GST control)	1.09 fold enrichment (6-mer frequency, TF over GST control)	1.12 fold enrichment (6-mer frequency, TF over GST control)	1.04 fold enrichment (6-mer frequency, TF over GST control)	1.16 fold enrichment (6-mer frequency, TF over GST control)	1.18 fold enrichment (6-mer frequency, TF over GST control)	1.06 fold enrichment (6-mer frequency, TF over GST control)	1.15 fold enrichment (6-mer frequency, TF over GST control)
TGCCTT	1.3 fold enrichment (6-mer frequency, TF over GST control)	1.36 fold enrichment (6-mer frequency, TF over GST control)	1.27 fold enrichment (6-mer frequency, TF over GST control)	1.55 fold enrichment (6-mer frequency, TF over GST control)	1.27 fold enrichment (6-mer frequency, TF over GST control)	1.43 fold enrichment (6-mer frequency, TF over GST control)	1.2 fold enrichment (6-mer frequency, TF over GST control)	1.45 fold enrichment (6-mer frequency, TF over GST control)	1.33 fold enrichment (6-mer frequency, TF over GST control)	1.34 fold enrichment (6-mer frequency, TF over GST control)	1.24 fold enrichment (6-mer frequency, TF over GST control)	1.52 fold enrichment (6-mer frequency, TF over GST control)	1.38 fold enrichment (6-mer frequency, TF over GST control)	1.32 fold enrichment (6-mer frequency, TF over GST control)	1.28 fold enrichment (6-mer frequency, TF over GST control)	1.39 fold enrichment (6-mer frequency, TF over GST control)	1.31 fold enrichment (6-mer frequency, TF over GST control)	1.23 fold enrichment (6-mer frequency, TF over GST control)
